Bioassay records from PubChem BioAssay.
Sampled rows, rich in hits. Any-hit rate of the full collection: about 3.5%.
mHTT CaM bind: mutant huntingtin-calmodulin interaction inhibitors – biochemical, AlphaScreen, primary screen; inhibition, % at 15 µM; AlphaScreen His-mHTT/GST-CaM binding, luminescence; 3.6% of 190,000 active; AID 1671202, 2021; P42858;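 note: 0% = both proteins with DMSO and 100% = one protein alone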
Target sequence (P42858 whole entry, looked up, stated change not applied): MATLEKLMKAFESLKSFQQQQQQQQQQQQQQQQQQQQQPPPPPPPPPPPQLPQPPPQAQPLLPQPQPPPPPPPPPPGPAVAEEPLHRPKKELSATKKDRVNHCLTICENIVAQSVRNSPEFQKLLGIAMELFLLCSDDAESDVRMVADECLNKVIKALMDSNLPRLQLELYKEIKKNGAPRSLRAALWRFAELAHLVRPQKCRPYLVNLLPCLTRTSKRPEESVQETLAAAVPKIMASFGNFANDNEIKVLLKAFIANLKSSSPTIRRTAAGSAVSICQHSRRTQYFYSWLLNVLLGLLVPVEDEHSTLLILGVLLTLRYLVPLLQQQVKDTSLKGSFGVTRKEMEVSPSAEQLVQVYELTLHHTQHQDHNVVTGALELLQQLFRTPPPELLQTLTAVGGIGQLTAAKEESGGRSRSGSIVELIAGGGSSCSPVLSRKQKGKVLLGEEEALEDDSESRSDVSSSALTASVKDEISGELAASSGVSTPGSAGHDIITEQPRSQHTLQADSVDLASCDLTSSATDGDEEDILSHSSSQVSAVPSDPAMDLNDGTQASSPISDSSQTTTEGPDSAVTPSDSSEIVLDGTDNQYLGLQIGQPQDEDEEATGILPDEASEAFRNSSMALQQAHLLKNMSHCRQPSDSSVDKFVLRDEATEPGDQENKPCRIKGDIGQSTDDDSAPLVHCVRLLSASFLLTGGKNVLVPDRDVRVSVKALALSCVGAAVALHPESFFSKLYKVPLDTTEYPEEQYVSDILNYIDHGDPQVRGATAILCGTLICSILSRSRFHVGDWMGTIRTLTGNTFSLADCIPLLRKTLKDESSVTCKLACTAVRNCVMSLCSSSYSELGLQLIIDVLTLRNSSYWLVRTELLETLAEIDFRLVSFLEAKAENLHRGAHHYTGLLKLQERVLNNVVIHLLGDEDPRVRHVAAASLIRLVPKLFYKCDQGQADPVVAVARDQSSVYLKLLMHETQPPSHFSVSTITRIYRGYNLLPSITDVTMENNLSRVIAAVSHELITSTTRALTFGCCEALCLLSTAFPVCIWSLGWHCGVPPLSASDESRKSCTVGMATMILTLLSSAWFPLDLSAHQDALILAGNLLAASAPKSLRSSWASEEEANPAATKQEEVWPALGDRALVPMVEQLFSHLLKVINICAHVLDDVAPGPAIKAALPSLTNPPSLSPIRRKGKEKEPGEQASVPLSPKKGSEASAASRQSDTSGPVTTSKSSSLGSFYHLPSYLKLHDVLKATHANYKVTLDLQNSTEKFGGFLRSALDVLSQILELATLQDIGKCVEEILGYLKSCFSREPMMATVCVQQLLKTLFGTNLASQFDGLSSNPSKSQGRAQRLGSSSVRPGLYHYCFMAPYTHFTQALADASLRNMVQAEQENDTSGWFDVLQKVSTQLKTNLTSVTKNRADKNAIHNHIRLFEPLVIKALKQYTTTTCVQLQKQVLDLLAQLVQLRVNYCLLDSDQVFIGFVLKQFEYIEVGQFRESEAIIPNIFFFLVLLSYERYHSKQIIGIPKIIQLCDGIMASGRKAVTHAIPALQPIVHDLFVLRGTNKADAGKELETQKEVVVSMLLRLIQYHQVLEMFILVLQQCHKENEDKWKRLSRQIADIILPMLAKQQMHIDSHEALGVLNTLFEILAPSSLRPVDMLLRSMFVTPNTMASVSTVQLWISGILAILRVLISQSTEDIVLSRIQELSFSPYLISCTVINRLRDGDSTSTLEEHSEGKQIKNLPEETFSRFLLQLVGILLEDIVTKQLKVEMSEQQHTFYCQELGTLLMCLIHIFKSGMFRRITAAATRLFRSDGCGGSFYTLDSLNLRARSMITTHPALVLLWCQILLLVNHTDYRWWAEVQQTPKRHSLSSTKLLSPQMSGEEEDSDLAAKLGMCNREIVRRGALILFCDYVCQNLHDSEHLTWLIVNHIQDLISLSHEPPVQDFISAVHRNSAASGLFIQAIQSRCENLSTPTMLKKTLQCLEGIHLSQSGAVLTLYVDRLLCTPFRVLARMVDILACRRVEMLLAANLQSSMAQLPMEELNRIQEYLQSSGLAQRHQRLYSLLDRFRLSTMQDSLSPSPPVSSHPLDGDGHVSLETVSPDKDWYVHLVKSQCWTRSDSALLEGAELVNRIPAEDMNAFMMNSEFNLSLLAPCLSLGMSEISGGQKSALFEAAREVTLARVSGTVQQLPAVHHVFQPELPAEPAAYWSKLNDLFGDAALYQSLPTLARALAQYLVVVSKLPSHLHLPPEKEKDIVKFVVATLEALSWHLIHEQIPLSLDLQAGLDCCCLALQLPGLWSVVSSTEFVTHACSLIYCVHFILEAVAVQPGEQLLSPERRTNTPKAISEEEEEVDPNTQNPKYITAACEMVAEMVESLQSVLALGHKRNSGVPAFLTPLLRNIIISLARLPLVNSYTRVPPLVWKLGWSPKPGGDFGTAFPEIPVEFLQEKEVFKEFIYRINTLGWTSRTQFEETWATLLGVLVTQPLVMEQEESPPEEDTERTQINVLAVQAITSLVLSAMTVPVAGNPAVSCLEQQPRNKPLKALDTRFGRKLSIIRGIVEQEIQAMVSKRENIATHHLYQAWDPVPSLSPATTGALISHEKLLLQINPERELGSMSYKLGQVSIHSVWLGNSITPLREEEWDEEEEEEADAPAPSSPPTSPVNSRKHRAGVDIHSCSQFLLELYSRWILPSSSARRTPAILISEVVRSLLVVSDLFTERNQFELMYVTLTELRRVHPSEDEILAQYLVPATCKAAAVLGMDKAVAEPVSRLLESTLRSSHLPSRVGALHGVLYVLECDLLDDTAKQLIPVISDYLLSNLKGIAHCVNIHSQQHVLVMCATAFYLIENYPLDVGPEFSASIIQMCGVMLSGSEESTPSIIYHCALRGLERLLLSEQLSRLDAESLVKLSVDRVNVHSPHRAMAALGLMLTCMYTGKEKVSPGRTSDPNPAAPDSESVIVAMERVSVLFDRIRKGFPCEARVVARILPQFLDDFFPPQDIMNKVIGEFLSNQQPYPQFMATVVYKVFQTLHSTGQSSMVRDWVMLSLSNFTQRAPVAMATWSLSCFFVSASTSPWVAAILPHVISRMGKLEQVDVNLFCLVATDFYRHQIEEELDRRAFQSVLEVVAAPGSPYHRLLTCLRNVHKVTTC
Pf apPOL block: Pf-apPOL inhibitors, biochemical, fluorescence | AID 1794808, 2022 | Plasmodium falciparum apicoplast DNA polymerase (apPOL) | 0.25% of 210,000 active | inhibition, % at 10 µM | Recombinant Pf-apPOL, molecular beacon fluorescence, 1.5 h
An asterisk follows results filed as active; . = no result given. Cut-off read from the data, not from the text of the source: active = inhibition above about 50%; inactive = the rest.

SMILES	mHTT CaM bind	Pf apPOL block
CCOC(=O)C(C)Oc1ccc2c(c1)OC(=Cc1cc(OC)c(OC)c(OC)c1)C2=O (stereo unspecified)	-8	-9
COc1ccc(NC(=O)CN(c2ccc(Cl)cc2C)S(C)(=O)=O)c(OC)c1	6	-6
CC(C)(C)CC(C)(C)c1ccc(OCC(O)C[N+](C)(C)C)cc1 (stereo unspecified)	28	-1
CSC1=C(C#N)C(c2cccs2)C(C(=O)Nc2ccccc2C)=C(C)N1 (stereo unspecified)	-10	-5
O=C1OC(c2ccccc2)(c2ccccc2)c2ccccc21	.	1
CCCc1nc2c(c(=O)n1CC(=O)Nc1ccc(C)cc1C)CCN(Cc1ccccc1)C2	-6	-8
CC(C)(C)c1ccccc1OCC(O)CN1CCN(c2ccccc2)CC1 (stereo unspecified)	99*	-1
Nc1c(C(=O)O)cc(Br)c2c1C(=O)c1ccccc1C2=O	52*	-8
COc1cc2oc(=O)cc(-c3cccc(-c4cccc(C)c4)c3)c2c(OC)c1OC	-12	-1
CCN(C(=O)c1ccccc1[N+](=O)[O-])c1ccccc1C	0	-4
Cc1ccc(N(CC(=O)Nc2ccc(C(N)=O)cc2)S(=O)(=O)c2ccc(F)cc2)cc1	13	-3
COc1cccc2c1OC(C)(C)N1N=C(c3cccs3)CC21 (stereo unspecified)	61*	-26
Nc1ccccc1SCC(=O)NC(c1ccccc1)c1ccccc1	4	6
COc1ccc(-c2nnc(NC(=O)c3ccc(S(=O)(=O)N4CCCCC4)cc3)o2)cc1	-1	74*
CC(C)CC1C(=O)N(Cc2cn(CCC3OCCCO3)nn2)CCS(=O)(=O)N1Cc1ccc(-c2ccc(Cl)nc2)cc1 (stereo unspecified)	29	-23
CCOC(=O)c1oc2ccccc2c1NC(=O)C12CC3CC(CC(C3)C1)C2	-5	0
N=C1S/C(=C\c2ccc(-c3ccc(Cl)c(C(=O)O)c3)o2)C(=O)N1c1nccs1	99*	7
O=C(Cc1ccccc1)Nc1ccc(N2CCCC2)cc1	92*	-10
COc1cccc(C2CC(c3ccc(I)cc3)Nc3ncnn32)c1OC (stereo unspecified)	34	-4
CN(C)CCNC(=O)NCC12CC3CC(C1)CC(c1ccccc1)(C3)C2	79*	2
Cc1ccc(-n2c(SCC#N)nc3c(c2=O)C2(CCCC2)Cc2ccccc2-3)cc1	-1	0
COc1ccc2cc3cc(C(=O)Nc4ccccc4OC)oc3nc2c1	-1	3
COc1cccc2cc(C(=O)Nc3ccc(N4CCCN(C(=O)C5CC5)CC4)cc3)oc12	61*	4
COc1ccc(/C=C2\SC(=O)N(c3cccc(C)c3)C2=O)cc1	3	3
CCCNC(=O)N1CCc2cn(CCOC)c3cccc(c23)C1	-6	-2
SMILES	mHTT CaM bind	Pf apPOL block
O=C(CN1C(=O)C(c2ccc(F)cc2)=NC12CCCCC2)Nc1ccc(F)c(Cl)c1	95*	-6
Cc1ccc(C2=NN(C(=O)CN3CCOCC3)C(c3ccc(C)cc3)C2)cc1 (stereo unspecified)	62*	-6
COc1ccc(S(=O)(=O)N2CCC(CN3CCCCC3)CC2)cc1Cl	0	-1
CCC1(C)CC(=O)N(c2ccc([N+](=O)[O-])cc2C)C1=O (stereo unspecified)	-7	-2
CCCCN1C(=O)C(C)(C(=O)NCc2cc(F)cc(F)c2)Oc2cccnc21 (stereo unspecified)	0	-1
O=C(Nc1ccc(N2CCCCC2)cc1)c1ccccc1	.	-19
Cc1[nH]nc2nc(SCC(=O)NCc3ccco3)n(-c3cccc(Cl)c3)c(=N)c12	50*	-1
O=c1cc(N2CCOCC2)[nH]n1-c1ccc([N+](=O)[O-])cc1	37	7
CC(=O)c1c(C)nn2c3ccccc3n(CCN3CCOCC3)c12	-2	0
Nc1ccc(S(=O)(=O)NCCc2ccccc2)cc1	-5	-4
Cc1cc(C)c(N2C(=O)NC(=O)/C(=C\c3ccc([N+](=O)[O-])o3)C2=O)c(C)c1	60*	-12
COc1ccc(C(=O)CC(=O)c2ccccc2)cc1	42	4
Cc1nc(CC(=O)NC2CCc3[nH]c4cc(Cl)cc(Cl)c4c3C2)c(C)s1 (stereo unspecified)	78*	1
Oc1c(C(Nc2ccccn2)c2ccccc2Br)ccc2cccnc12 (stereo unspecified)	99*	-1
O=C(c1cccc(C(F)(F)F)c1)N1CCc2cc(Br)ccc21	-42	-1
CCC[C@H]1[C@@H](OC(=O)NCc2ccccc2Cl)CC[C@@]23CCCN2C(=O)CCC[C@@H]13	16	-3
Cc1cccc(NC(=O)N2CCC(n3cnc4cc(F)ccc4c3=O)CC2)c1	-6	-1
Cc1cc(C2CCCN2C(=O)Nc2cccc(Cl)c2)no1 (stereo unspecified)	-10	1
COc1ccc(CSc2nnc(C)s2)cc1	4	-3
CCN(CC)C(=S)Oc1c(Br)cc(Br)cc1Br	.	-2
COCCCN1COc2ccc3c(C)c(-c4ccccc4)c(=O)oc3c2C1	12	-10
COCCNC(=O)N1CCc2[nH]nc(-c3ccccc3)c2C1	-4	-3
O=S(=O)(c1ccc(Br)c2nsnc12)N1CCOCC1	2	-1
COC(=O)c1ccc(C(=O)Nc2nnc(-c3cc(Cl)ccc3Cl)o2)cc1	-24	-4
COc1cccc(OC)c1C(=O)NCCn1ncccc1=O	-6	-3
SMILES	mHTT CaM bind	Pf apPOL block
CCOC(=O)N1CCC2(CC1)N=C(c1ccc(C)cc1)CC(c1cc(Cl)ccc1O)N2 (stereo unspecified)	3	3
Cc1ccccc1NC(=O)CN1CCCCC1c1nc(-c2ccc(F)cc2)no1 (stereo unspecified)	-9	0
Cc1cc(C)nc(SC(NC(=O)c2ccccc2)C(=O)c2ccccc2)n1 (stereo unspecified)	94*	0
CC(C)(Oc1ccc(Cl)cc1)C(=O)N1CC(c2nc(-c3ccccn3)no2)C1	0	5
Cc1nc(C2CCCN(Cc3cccc4[nH]ccc34)C2)n[nH]1 (stereo unspecified)	18	-7
O=S(=O)(NCCc1ccccc1)c1ccc2[nH]c3c(c2c1)CCCC3	95*	-1
Cc1ccc(SC[C@H](c2ccccc2)N2CCN(CCc3ccccc3)CCC2=O)cc1	100*	6
COc1ccc(/C=c2\sc3n(c2=O)CN(c2ccc([N+](=O)[O-])cc2)CN=3)cc1	4	-3
O=C(Nc1cccc(-c2nc3ccccc3[nH]2)c1)c1ccc(Br)o1	25	102*
COc1ccc(Cl)cc1NC(=O)Nc1ccc2nc(C)cc(OC)c2c1	97*	85*
COc1ccccc1N1CCN(Cc2cc(OC)c(O)c([N+](=O)[O-])c2)CC1	-2	-7
Cn1cnnc1SCC(=O)NCc1cccc(C(F)(F)F)c1	-2	-6
O=C(c1cccnc1)N1CCC(Oc2cc(N3CCCCC3)ncn2)C1 (stereo unspecified)	-1	-4
CCN1CCN(c2ncc3c(n2)CCN(Cc2cc(F)cc(F)c2)C3)CC1	23	-2
Cc1cccc(-c2nnc(C)c(N3CCc4ccccc4C3)n2)c1	100*	-1
COc1ccccc1N1CCN(CC(O)COc2ccccc2C(C)(C)C)CC1 (stereo unspecified)	19	-2
CCC1(C)CC(CCNCc2ccc(N(C)C)cc2)(c2ccc(OC)cc2)CCO1 (stereo unspecified)	86*	0
CCOc1ccccc1NC(=O)CCN1CCN(C2c3ccccc3-c3ccccc32)CC1	57*	0
